HTRA1 inhibitor: inhibitors of human serine peptidase HTRA1; Q92743; inhibition, % at 5.96 µM; recombinant HTRA1, FP-rhodamine activity-based probe, fluorescence polarization; 340,000 tested, 0.5% active; in the data active = inhibition above about 36%
PAFAH1B2 inh: inhibitors of human PAFAH1B2; recombinant PAFAH1B2, FP-rhodamine activity probe, fluorescence polarization; 340,000 tested, 1.2% active; inhibition, % at 3.39 µM;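 active = inhibition above the mean of all tested compounds plus 3 SD, cut at about 24% in these data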
Target sequence (P68402 whole entry, looked up): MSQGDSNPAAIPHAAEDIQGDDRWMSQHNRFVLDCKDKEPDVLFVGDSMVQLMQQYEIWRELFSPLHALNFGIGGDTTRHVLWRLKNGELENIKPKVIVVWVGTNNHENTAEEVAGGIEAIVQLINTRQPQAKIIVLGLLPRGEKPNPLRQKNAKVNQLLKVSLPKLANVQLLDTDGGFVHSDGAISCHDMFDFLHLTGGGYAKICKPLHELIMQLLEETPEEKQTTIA
PAFAH1B3 inh: inhibitors of human PAFAH1B3; Q15102; 340,000 tested, 0.28% active; recombinant PAFAH1B3, FP-rhodamine probe, fluorescence polarization; inhibition, % at 3.39 µM; AID 492972;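 active = inhibition above the screen-wide average of all tested compounds plus 3 SD, cut at about 25% in these data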
Target sequence (Q15102 whole entry, looked up): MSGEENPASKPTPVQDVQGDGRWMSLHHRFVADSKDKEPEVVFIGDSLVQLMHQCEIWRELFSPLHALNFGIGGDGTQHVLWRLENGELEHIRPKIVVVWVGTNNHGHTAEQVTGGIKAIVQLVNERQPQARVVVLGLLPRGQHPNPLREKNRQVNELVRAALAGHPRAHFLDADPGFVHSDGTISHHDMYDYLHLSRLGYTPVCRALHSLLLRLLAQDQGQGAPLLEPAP
pPAFAH inh: inhibitors of human plasma PAF acetylhydrolase (pPAFAH). inhibition, % at 3.39 µM. Q13093. 330,000 tested, 1.5% active. recombinant pPAFAH, FP-rhodamine probe fluorescence polarization;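 active = inhibition above the mean inhibition across the screen plus 3 SD, cut at about 25% in these data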;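 also: inhibitors block binding of the rhodamine activity-based probe so polarization drops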
PAFAH2 inh: inhibitors of human PAFAH2 | recombinant PAFAH2, FP-rhodamine activity probe, fluorescence polarization | inhibition, % at 3.39 µM | 340,000 tested, 0.99% active;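 active = inhibition above the mean over all tested compounds plus 3 SD, cut at about 30% in these data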;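 also: inhibitors block probe labeling of enzyme so polarization drops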
DAGLB inhibitor: diacylglycerol lipase beta (human) inhibition; Q8NCG7; HEK293T DAGLB membrane lysate, EnzChek fluorogenic substrate; inhibition, % at 5.17 µM; 340,000 tested, 0.059% active; in the data active = inhibition above about 34%
PAFAH2 confirm: confirmation of human PAFAH2 inhibitors. shares compounds with PAFAH2 inh. recombinant PAFAH2, FP-rhodamine activity probe, fluorescence polarization. inhibition, % at 3.39 µM. 2,300 tested, 65% active. AID 493030;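 active = mean inhibition over three repeats above a set limit taken from the earlier primary screen, cut at about 30% in these data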;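 also: inhibitor blocks binding of rhodamine activity probe so polarization falls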
Of the large screens only hits and unclear results are named; the others gave an inactive call (follow-up assays come after a bar, where shown). This is a sample that favours compounds with a hit; in the whole collection about 2.8% have one here.

COc1ccccc1-n1c(SCC(=O)NC(C)(C)C)nc(O)cc1=O	none
COC(=O)C1Sc2[nH]c(=O)sc2C(c2ccc(Cl)cc2)C1C(=O)OC (stereo not given)	none
COc1ccc(NS(=O)(=O)c2cccc(C(=O)N3CCOCC3)c2)cc1	none (no result: PAFAH1B2 inh, PAFAH1B3 inh, pPAFAH inh, PAFAH2 inh)
O=C(O)COc1ccccc1/C=C1\SC(=S)N(NC(=O)c2ccccc2O)C1=O	none
N#Cc1ccccc1C[C@H](N)C(=O)NC[C@H]1O[C@@H](n2ccc(N)nc2=O)[C@H](O)[C@@H]1O	none (no result: PAFAH1B2 inh, PAFAH1B3 inh, pPAFAH inh, PAFAH2 inh)
O=C(CCS(=O)(=O)c1ccccc1)N1CCN(c2ccccc2)CC1	none
O=C1C(Cl)=C(Nc2ccccc2O)C(=O)N1CCc1ccccc1	PAFAH2 inh 44.1 | PAFAH2 confirm 37.0
Cc1sc2nc(SCC(=O)Nc3cccc(S(N)(=O)=O)c3)[nH]c(=O)c2c1C	PAFAH2 inh 35.3 | PAFAH2 confirm inactive
CC(CC(=O)NCc1ccc(Cl)cc1)c1ccccc1 (stereo not given)	none
O=C(COC(=O)c1ccco1)NCc1cccs1	PAFAH2 inh 34.3 | PAFAH2 confirm inactive
O=C(CNC(=S)N(CCCN1CCOCC1)Cc1cccs1)NCc1ccccc1Cl	PAFAH2 inh 47.0 | PAFAH2 confirm 31.3
O=C(COC(=O)C1C2CC3OC(=O)C1C3C2)Nc1ccc(F)cc1 (stereo not given)	PAFAH2 inh 77.8 | PAFAH2 confirm 68.8
COc1ccc(NC(=O)COC(=O)c2c(NC(C)=O)sc(C)c2C)cc1	none (no result: PAFAH1B2 inh, PAFAH1B3 inh, pPAFAH inh, PAFAH2 inh)
CC(=O)Nc1ccc(C(=O)OCc2ccc(F)cc2)cc1	none
O=C(N/N=C/c1ccc(-c2cccc([N+](=O)[O-])c2)o1)c1cccs1	none
CN(CCc1cn[nH]c1)C(=O)C1CCC(=O)N(CC2CCCCC2)C1 (stereo not given)	none (no result: pPAFAH inh)
Cc1ccc(C(=O)c2ccccc2C(=O)OCC(=O)Nc2cccc([N+](=O)[O-])c2)cc1	PAFAH2 inh 72.6 | PAFAH2 confirm 76.5
CCOC(=O)Cc1cnc(NC(=O)CSc2nc(N)cc(N)n2)s1	none
CC(CCN1CCN=C1Nc1ccccc1)c1ccccc1 (stereo not given)	none
Cc1c(N/C(=N/S(=O)(=O)c2ccccc2)c2ccc(Cl)cc2)c(=O)n(-c2ccccc2)n1C	none
Cc1ccccc1NC(=O)COC(=O)c1ccc(S(C)(=O)=O)c([N+](=O)[O-])c1	PAFAH2 inh 39 | PAFAH2 confirm inactive
O=C1/C(=C/c2cccs2)SC(=S)N1NS(=O)(=O)c1ccccc1	none
O=c1c2ccccc2[nH]c(=S)n1CCCN1CCOCC1	none
Cc1ccc(C(=O)NNC(=O)c2ccc(Br)s2)cc1S(=O)(=O)N1CCOCC1	PAFAH2 inh 38.7 | PAFAH2 confirm inactive
CC(C)n1c(N2CCN(C(=O)N3CCCCC3)CC2)nc2ccccc21	PAFAH2 inh 33 | PAFAH2 confirm inactive
Cc1cccc(CNC(=O)C2CCC(=O)N(C3CC3)C2)c1 (stereo not given)	none
Cc1cccc(C(=O)OCC(=O)NC(C)CCc2ccccc2)c1 (stereo not given)	PAFAH2 inh 45.7 | PAFAH2 confirm 30.9
Cc1[nH]c2ccc(C(=O)OCC(=O)Nc3cccc(S(N)(=O)=O)c3)cc2c1C	PAFAH2 inh 69.3 | PAFAH2 confirm 64.4
CCCN(CC(=O)Nc1ccccc1C)C(=O)C1CCN(S(=O)(=O)c2cccc(C(F)(F)F)c2)CC1	none
CCOC(=O)c1sc2nc(C)nc(NC3CCC(O)CC3)c2c1C (stereo not given)	none
Cc1cccc(C(=O)Nc2nnc(S(=O)(=O)N(C)Cc3ccco3)s2)c1	none
Cc1ccc(S(=O)(=O)N(C)C)cc1NC(=O)COC(=O)C1CCCC1	none
Cc1ccc(C(=O)O/N=C(\c2ccccc2)c2cccnc2)cc1	PAFAH2 inh 72.6 | PAFAH2 confirm 80.5
Cc1ccc(NC(=O)COC(=O)c2ccc3c(c2)NC(=O)C2CCCN32)cc1 (stereo not given)	PAFAH2 inh 68 | PAFAH2 confirm 76
CCNc1ccc(C(=O)OCC(=O)NCc2ccccc2Cl)cc1[N+](=O)[O-]	PAFAH2 inh 47 | PAFAH2 confirm 56
Cc1cccc(C(=O)NCC(=O)OCC(=O)NC2CCCCC2)c1	PAFAH2 inh 56.9 | PAFAH2 confirm 41.5

High-throughput results as filed in PubChem.
